CBFb-RUNX1 inh – blocks binding between human CBF-beta and RUNX1; Potency, µM (series often up to 59.8 µM), inactives show at the top dose activity, negative = inhibition, actives largely listed as inhibitors; AlphaScreen CBFb-His/RUNX1-biotin binding, biochemical; 230,000 tested, under 10 active; AID 1477; Q01196+Q13951; further: % of control where 0% means no effect
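Bead-based AlphaScreen assay; binding partners His-tagged CBF-beta and biotinylated RUNX1 at 30 nM each. Compound exposure 15 min after a 20-min protein preincubation; bead step 90 min; all steps at room temperature.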
LMNA splice mod – changes lamin A minigene splicing in HeLa cells; HeLa LMNA splicing GFP/RFP minigene ratio, 48 h; Potency, µM (titrated, usually from 46.1 µM), without a hit: top-dose ratio change, negative = inhibition, actives largely listed as inhibitors; actives 0.01% (n = 200,000); AID 1487; active means well fitted inhibition curve with a large enough effect in the signal ratio, with a control signal flat, not every such curve was filed as active; inconclusive means small, poorly fitted or top-dose-only effect, or effect the other way, or a change in a side signal; the % refers to the signal ratio; further: potency means the concentration at half of the fitted maximal effect; on the % scale 0 is the no-effect control and ±100 the full control effect
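S3 HeLa cells stably expressing lamin A-EGFP splicing minigene plus DsRed2, 600 cells/well, 48 h compound exposure at 37C. Laser-scanning cytometry; analysed as GFP (500-530 nm)/RFP (575-640 nm) total intensity ratio; 0.5% DMSO vehicle.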
Tau ThT inhib – inhibitors of human tau fibril formation, thioflavin T binding | P10636 | recombinant tau K18 P301L, heparin-induced fibrillization, ThT fluorescence | Potency, µM (highest dose often 57.4 µM), without a hit: at the top dose activity, negative = inhibition, actives largely listed as inhibitors | actives 2.1% (n = 270,000); further: potency means the concentration at half of the fitted maximal effect; on the % scale 0 is the no-effect control and ±100 the full control effect; nearly all actives have a fitted effect of over 55% in size
Target sequence (P10636 561-689 P618L limits assumed): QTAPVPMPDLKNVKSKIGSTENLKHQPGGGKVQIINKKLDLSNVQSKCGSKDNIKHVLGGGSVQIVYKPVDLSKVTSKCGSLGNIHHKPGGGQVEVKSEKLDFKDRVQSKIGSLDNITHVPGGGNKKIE
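Aggregation was driven by heparin (20 uM final) acting on recombinant tau […] bearing P301L in 100 mM sodium acetate pH 7; fibrils were detected with Thioflavin T.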
KDM4E inh – blocks human JMJD2E demethylase activity; JMJD2E catalytic domain, FDH-coupled NADH fluorescence (FDH is formaldehyde dehydrogenase); Potency, µM (titrated, usually from 57.1 µM), for inactives: at the top dose activity change, negative = inhibition, usual class: inhibitors; actives 1.6% (n = 230,000); AID 2147; active means well fitted inhibition curve with a large enough effect, not every such curve was filed as active; inconclusive means small, poorly fitted or top-dose-only effect, or another doubt; inactive means no such curve, though single readings can be large or run the other way;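 further: potency means the concentration at half of the fitted maximal effect; 0% = wells with enzyme and -100% = buffer wells without enzyme; nearly all actives have a fitted effect of over 50% in size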
Target sequence (B2RXH2 1-337 limits assumed): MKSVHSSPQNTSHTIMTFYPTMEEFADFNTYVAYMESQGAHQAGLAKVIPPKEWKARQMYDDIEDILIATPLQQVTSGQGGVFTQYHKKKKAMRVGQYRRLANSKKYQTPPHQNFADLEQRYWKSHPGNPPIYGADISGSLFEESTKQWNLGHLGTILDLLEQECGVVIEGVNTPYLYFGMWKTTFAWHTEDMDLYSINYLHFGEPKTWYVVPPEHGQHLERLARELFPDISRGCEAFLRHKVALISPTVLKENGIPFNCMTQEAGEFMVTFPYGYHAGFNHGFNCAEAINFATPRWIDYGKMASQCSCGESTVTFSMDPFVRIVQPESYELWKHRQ
Tau fibril FP – blocks human tau fibril formation measured by polarization; Potency, µM (doses to about 57.7 µM), for the others: at the top dose activity, negative = inhibition, most hits filed as inhibitors; K18 P301L tau heparin fibrillization, Alexa594 FP, 6 h; P10636; actives 0.39% (n = 280,000); further: potency means the concentration at half of the fitted maximal effect; on the % scale 0 is the no-effect control and ±100 the full control effect; nearly all actives have a fitted effect of over 55% in size
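FP of Alexa 594-tau after heparin (20 uM) induction. Substrate: human K18 P301L, 15 uM unlabeled, 0.24 uM labeled. Buffer 100 mM sodium acetate pH 7. 6 hr, 37 C.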
Tau fluor counter – counter-screen for tau fibril formation inhibitors; actives 0.93% (n = 280,000); tau K18 P301L (four-repeat tau fragment) Alexa594 fluorescence, heparin fibrillization; Potency, µM (highest dose often 57.7 µM), inactives show at the top dose activity change, negative = decrease; further: potency means the concentration at half of the fitted maximal effect; on the % scale 0 is the no-effect control and ±100 the full control effect; nearly all actives have a fitted effect of over 55% in size
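Human K18 P301L tau (15 uM unlabeled plus 0.24 uM Alexa 594-labeled, final) in 100 mM sodium acetate pH 7 was mixed with compound and 20 uM heparin and incubated 6 hr at 37 C.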
An asterisk follows results filed as active; ? = inconclusive; . = not tested or not shown; [ ] = dose if it differs, or a comment. Sampled rows, rich in hits. Any-hit rate of the full collection: about 3.2%. Unless noted, the call rests on the fitted dose curve; in most records, active means well fitted curve in the direction sought with a large enough effect; inconclusive means small, poorly fitted or top-dose-only effect, or another doubt; inactive means no such curve, though single readings can be large; an effect the other way counts as inactive or inconclusive.

SMILES | CBFb-RUNX1 inh | LMNA splice mod | Tau ThT inhib | KDM4E inh | Tau fibril FP | Tau fluor counter
CN=c1scc(-c2cccs2)n1/N=C/c1ccccc1O | -5% | ? | 11% | -1% | -8% | -3%
CCN(CC)CCCn1c(-c2ccccc2)nc2c(N(CCOC)CCOC)nc(C)nc21 | 9% | . | -1% | ? | 2% | -1%
CCN(CC)c1cc(C)c2cc(NC(=O)c3ccccc3Cl)ccc2n1 | . | . | ? | . | 15% | ?
COc1ccc(NC(=O)CC2NCCNC2=O)c(OC)c1 (stereo unspecified) | . | . | -5% | . | -5% | -9%
Cc1ccc(NC(=O)CSCc2cc(=O)c3ccccc3[nH]2)c(C)c1 | . | ? | -11% | . | -12% | -9%
O=C1c2ccccc2C(=O)c2c1ccc(O)c2O | ? | ? | 8.9µM* | 14µM* | -7% | ?
COc1ccc(C)cc1NCc1nnc2n1CCCCC2 | . | 7%[46 µM] | -6% | . | 0% | -3%
COc1ccc(OC)c(NS(=O)(=O)c2ccc3[nH]c4c(c3c2)CCCCC4)c1 | . | -26%[46 µM] | -2% | . | 3% | 11µM*[quencher]
COc1ccc(NC2C[C@H]3CCCC(=O)N4CC[C@@H](C2)[C@@H]34)cc1 (stereo partly specified) | -13%[89.1 µM] | . | -7%[81.4 µM] | . | 3%[81.3 µM] | -11%[81.3 µM]
Cc1ccc2c(c1)-c1onc(C(=O)N(C)c3cccc(C(F)(F)F)c3)c1CO2 | . | -14%[46 µM] | ? | . | -6% | ?
CC(C)(C)c1ccc(C(=O)NCC(c2cccs2)S(=O)(=O)c2ccc(F)cc2)cc1 (stereo unspecified) | . | 8%[46 µM] | -14% | . | ? | -19%
NC(C(=O)NC1C(=O)N2C(C(=O)O)=C(Cl)CSC12)c1ccccc1 (stereo unspecified) | ? | . | 14µM* | ? | ? | -20%
COc1ccc(NC(=O)CC2Nc3ccccc3NC2=O)cc1 (stereo unspecified) | . | . | -14% | . | 1% | -9%
CSCC[C@H](NC(=O)[C@H](CC(C)C)NC(=O)CNC(=O)[C@H](Cc1ccccc1)NC(=O)[C@H](Cc1ccccc1)NC(=O)[C@H](CCC(N)=O)NC(=O)[C@H](CCC(N)=O)NC(=O)[C@@H]1CCCN1C(=O)[C@H](CCCCN)NC(=O)[C@@H]1CCCN1C(=O)[C@@H](N)CCCN=C(N)N)C(N)=O | 8% | . | . | . | . | .
COC(=O)N1C2CC(=O)O[C@@H]3c4cc5c(cc4[C@]1(C)[C@@]3(Br)c1ccccc12)OCO5 | 5%[13.1 µM] | ? | 9%[11.5 µM] | ? | -1%[11.6 µM] | 4%[11.6 µM]
COC(=O)c1c(C)c2c(c(C)c1O)OC(=O)c1c(C)c(Cl)c(O)c(Cl)c1O2 | 9% | . | -20% | 8% | -1% | -14%
CCOC(=O)c1cc(NC(=O)c2ccccc2)c(=O)oc1C(F)(F)F | -7% | 11%[46 µM] | 1% | -2% | -17% | 2%
O=[N+]([O-])c1ccc(N2CCCCC2)nc1N1CCCCC1 | ? | . | ? | 2% | 0% | -22%
C[C@H](N)CCP(=O)(O)O | 2% | . | 3% | . | -4% | -6%
CCc1ccc(N(CC)C(=O)Cn2cnc3sc(C)c(S(=O)(=O)N4CCN(c5ncccn5)CC4)c3c2=O)cc1 | . | . | 4% | . | 0% | -11%
N#Cc1nc(-c2cccs2)oc1NCc1ccc(Cl)cc1 | ? | ? | -10% | ? | ? | 18µM*[quencher]
COc1ccc(C2=CC3=C(Br)C(=O)C(C)(OC(=O)C4CCCC4)C(=O)C3=CO2)cc1 (stereo unspecified) | -13% | . | ? | -5% | ? | -15%
CC(=O)Nc1ccc(Nc2cc(C)nc3c(-c4ccccc4)c(C)nn23)cc1 | 12% | -13% | ? | ? | 4% | 14µM*[quencher]
O=Cc1ccccc1-n1cccn1 | 22% | . | -2% | -2% | -10% | -2%
COc1ccc(O)c(/C=N/Nc2nc(Nc3ccccc3)nc(-n3nc(C)cc3C)n2)c1 | ? | ? | ? | 14µM* | ? | ?
SMILES | CBFb-RUNX1 inh | LMNA splice mod | Tau ThT inhib | KDM4E inh | Tau fibril FP | Tau fluor counter
OCCN1CCN(C(=S)c2ccc(Cl)c(Cl)c2)CC1 | 17% | -3% | 7.9µM* | -27% | ? | -22%
COc1cccc(/C=N/NC(=O)c2ccc(=O)n(C)c2)c1O | ? | -25% | -14% | 11µM* | -8% | -3%
N#C/C(=C\C1=C(N2CCOCC2)C(=C/c2cccc([N+](=O)[O-])c2)/CC1)C(=O)Nc1ccccc1F | -9% | -4% | 2.2µM* | 1% | ? | 8%
O=C(Nc1nc(-c2ccco2)c(-c2ccco2)s1)C1CC(=O)N(c2ccc3c(c2)OCCO3)C1 (stereo unspecified) | . | 11% | 14µM* | ? | ? | ?
Oc1ccccc1-c1nc(/C=C/c2ccccc2)nn1-c1ccccc1 | -6% | ? | -12% | 1% | -17% | ?
Cc1cc(N2CCN(C)CC2)nc2ccc(NC(=S)N3CCCCC3)cc12 | -25% | . | ? | ? | 5% | ?
CN1CCN(c2ncc3ncc(=O)n(C[C@H]4CCCO4)c3n2)CC1 | . | -8% | . | . | . | .
CC[C@H](NC(=O)[C@H](CCCN=C(N)N)NC(=O)[C@H](Cc1c[nH]c2ccccc12)NC(=O)[C@@H](N)CS)C(=O)N[C@@H](CCCN=C(N)N)C(=O)N[C@@H](Cc1ccc(O)cc1)C(N)=O | 0% | . | . | . | . | .
COc1ccc(-c2c(C3C4C=CCC(C)C4C(=O)N3Cc3ccccc3)ccc3ccccc23)cc1OC (stereo unspecified) | -29% | . | . | . | . | .
Cc1ccc(N=C2NC(=O)/C(=C/c3cn(C)c4ccccc34)S2)cc1C | -24% | 2% | 4µM* | -4% | 15% | ?
Oc1ccccc1/C=N/Nc1nc2ccccc2o1 | -19% | . | ? | 28µM* | 14% | ?
COc1ccc(C(C)=O)cc1CSc1nc(NCCc2ccccc2)c2ccccc2n1 | . | -22%[46 µM] | 14% | . | 0% | -14%
CCOC(=O)c1ccc(N/N=C/c2cc(Br)cc([N+](=O)[O-])c2O)cc1 | ? | 2%[9.22 µM] | 0.45µM* | 5% | -6% | 0.71µM*[quencher]
Oc1sc(C=Nc2ccccc2)c2ccccc12 | -2% | 6% | ? | -23% | -7% | 14µM*[quencher]
CC[C@H](C)[C@H](NC(=O)[C@H](CCC(=O)O)NC(=O)[C@H](CO)NC(=O)[C@@H](NC(=O)[C@@H](N)CO)C(C)C)C(=O)N[C@@H](CCC(N)=O)C(=O)N[C@@H](CC(C)C)C(=O)N[C@@H](CCSC)C(=O)N[C@@H](Cc1cnc[nH]1)C(=O)N[C@@H](CC(N)=O)C(=O)N[C@@H](CC(C)C)C(=O)NCC(=O)N[C@@H](CCCCN)C(=O)N[C@@H](Cc1cnc[nH]1)C(=O)N[C@@H](CC(C)C)C(=O)N[C@@H](CC(N)=O)C(=O)N[C@@H](CO)C(=O)N[C@@H](CCSC)C(=O)N[C@@H](CCC(=O)O)C(=O)N[C@@H](CCCNC(=N)N)C(=O)N[C@H](C(=O)N[C@@H](CCC(=O)O)C(=O)N[C@@H](Cc1c[nH]c2ccccc12)C(=O)N[C@@H](CC(C)C)C(=O)N[C@@H](CCCNC(=N)N)C(=O)N[C@@H](CCCCN)C(=O)N[C@@H](CCCCN)C(=O)N[C@@H](CC(C)C)C(=O)N[C@@H](CCC(N)=O)C(=O)N[C@@H](CC(=O)O)C(=O)N[C@H](C(=O)N[C@@H](Cc1cnc[nH]1)C(=O)N[C@@H](CC(N)=O)C(=O)N[C@@H](Cc1ccccc1)C(=O)N[C@H](C(=O)N[C@@H](C)C(=O)N[C@@H](CC(C)C)C(=O)NCC(=O)O)C(C)C)C(C)C)C(C)C | 9% | . | . | . | . | .
Cc1cc(OCCn2c(CCNC(=O)C3CCCCC3)nc3ccccc32)ccc1Cl | . | . | -10% | . | -2% | -2%
COC(=O)C1=C(C(=O)OC)C(c2ccccc2O)c2sc(=O)[nH]c2S1 (stereo unspecified) | 4% | -8% | 25µM* | ? | 3% | -20%
Nc1c(C(=O)Nc2ccc(Br)cc2)sc2nc(-c3ccco3)ccc12 | 1% | ? | 5µM* | ? | 5% | ?

High-throughput results (PubChem)
